In PubChem BioAssay (EPA / NIEHS) one finds outcome and AC50 data, which are given here for 38 molecules.

The term AC50 denotes the concentration at which the activity in the assay is half-maximal.

Calls of active or inactive are those of the source. How the source made its calls: active means hit-call score of the fitted dose curve at least 0.9, where 1 is the maximum; inactive means score below 0.9.

The first test deals with Signal transducer and activator of transcription 3 (Homo sapiens) (UniProt P40763). Kind of test: ATG_STAT3_CIS: Attagene CIS-FACTORIAL HepG2 Assay for human Signal Transducer and Activator of Transcription 3 (STAT3) (AID 2282963). The note with it: HepG2, Attagene cis-factorial STAT3 reporter transcription; actives raise or lower the signal. In a few lines: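 Readout: fluorescent reporter mRNA fragments resolved by capillary electrophoresis. Setup: HepG2 transfected with MRTUs reporting endogenous transcription-factor activity, dosed 24 h. Gain or loss of signal fitted bidirectionally against DMSO control.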
Sequence of Signal transducer and activator of transcription 3 (Homo sapiens) (P40763 whole entry, looked up, the tested form may be a part): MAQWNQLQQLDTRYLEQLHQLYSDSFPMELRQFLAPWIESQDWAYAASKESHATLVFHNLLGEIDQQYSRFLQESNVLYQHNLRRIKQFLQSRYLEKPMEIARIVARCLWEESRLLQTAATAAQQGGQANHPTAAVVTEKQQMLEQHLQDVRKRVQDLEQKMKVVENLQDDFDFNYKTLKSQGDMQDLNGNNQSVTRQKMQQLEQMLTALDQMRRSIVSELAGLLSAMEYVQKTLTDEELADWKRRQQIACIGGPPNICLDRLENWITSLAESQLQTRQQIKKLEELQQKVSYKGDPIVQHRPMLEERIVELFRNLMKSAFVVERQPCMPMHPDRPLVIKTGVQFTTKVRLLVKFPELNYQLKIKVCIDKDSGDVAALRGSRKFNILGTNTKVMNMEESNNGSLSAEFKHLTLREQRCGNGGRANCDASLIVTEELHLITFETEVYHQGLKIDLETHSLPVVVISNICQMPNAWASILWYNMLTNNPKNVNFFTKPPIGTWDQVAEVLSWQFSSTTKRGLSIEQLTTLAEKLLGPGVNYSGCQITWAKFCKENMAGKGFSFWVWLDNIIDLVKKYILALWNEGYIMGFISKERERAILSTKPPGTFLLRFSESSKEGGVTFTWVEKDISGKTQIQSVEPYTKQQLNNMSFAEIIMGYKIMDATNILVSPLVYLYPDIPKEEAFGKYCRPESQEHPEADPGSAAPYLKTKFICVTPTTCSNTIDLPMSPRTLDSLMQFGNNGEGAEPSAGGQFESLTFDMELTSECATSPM
For `O=C(O)C[C@H](O)C[C@H](O)/C=C/c1c(C2CC2)nc2ccccc2c1-c1ccc(F)cc1`, the molecule was called inactive.
As for `CC(=O)Nc1ccc(C)cc1C`, the outcome was inactive.
The same measure, in the same setting: for `COC(=O)Cc1cccc2ccccc12` the value was “inactive”; for `CC(=O)Nc1ccccc1O`, “inactive”.
In the case of `CC(=O)O[C@]1(C(C)=O)CC[C@H]2[C@@H]3C[C@H](C)C4=CC(=O)CC[C@]4(C)[C@H]3CC[C@@]21C`, the outcome was inactive.
As for `CC[Si](OC(C)=O)(OC(C)=O)OC(C)=O`, the outcome was inactive.
On to `Nc1cccc(S(=O)(=O)c2cccc(N)c2)c1`, for which the call was inactive.
For `CC(C)(COC(=O)c1ccccc1)COC(=O)c1ccccc1`, the molecule was classed as inactive.
On to `C=CCOC(=O)CCC1CCCCC1`, for which the call was inactive.
As for `O=C(O)c1snc(Cl)c1Cl`, the call was inactive.
As for `C[Si](O[Si](C)(C)C)O[Si](C)(C)C`, the molecule was called inactive.
In the case of `CCc1c(C)cc(N)c(CC)c1N`, the molecule was classed as inactive.
For `CC(=O)[O][Al][O]C(C)=O`, the call was inactive.
In the case of `CCCCCCCCCCCCCOS(=O)(=O)O`, the outcome was inactive.
Same read-out and setting: for `Cc1ccc2ccccc2n1` the value was “inactive”; for `CC(C)(C)NC(N)=O`, “inactive”; for `CCCOCC(C)O` (stereo not given), “inactive”.
The same measure, in the same setting: for `CNCCO` the value was “inactive”.
In the case of `CCC(C)(O)CCC=C(C)C` (stereo not given), the result was inactive.
For the molecule `COc1cc(C(C)(C)C)c(O)c(C(C)(C)C)c1`, the call was inactive.
For the molecule `Clc1ccc(Cl)c(Cl)c1Cl`, the call was inactive.
For the molecule `O=C(O)c1cccc([N+](=O)[O-])c1`, the molecule was classed as inactive.
Take `C=CC(=O)OCCn1c(=O)n(CCOC(=O)C=C)c(=O)n(CCOC(=O)C=C)c1=O`: the half-maximal activity concentration (AC50) is 27 µM (active).
Consider `Clc1nc(C(Cl)(Cl)Cl)c(Cl)c(Cl)c1Cl`, for which the molecule was called inactive.
For `O=Nc1ccc(Nc2ccccc2)cc1`, the molecule was called inactive.
For the molecule `N#Cc1ccccc1`, the call was inactive.
The same measure, in the same setting: for `O=c1[nH]c(=O)n([C@H]2CCCO2)cc1F` the value was “inactive”.

Tested on in another test: not listed separately
Kind of test: ATG_TA_CIS: Attagene CIS-FACTORIAL HepG2 Assay for human TA Basal Promoter (AID 2282964). Conditions: HepG2 Attagene CIS-factorial TA basal promoter reporter; actives raise or lower the signal. In a few lines:
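Multiplexed mRNA reporter assay, HepG2, 24 h. Reporter cDNA amplified, 6-FAM primer-extended, HpaI-cut, CE-sized; DMSO = negative control and baseline.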
`CCCCC(CC)COC(=O)/C=C\C(=O)OCC(CC)CCCC` (stereo not given): the call was inactive.
Regarding `O=C(O)C[C@H](O)C[C@H](O)/C=C/c1c(C2CC2)nc2ccccc2c1-c1ccc(F)cc1`, the outcome was inactive.
Consider `O=P(c1ccccc1)(c1ccccc1)c1ccccc1`, for which the molecule was called inactive.
The same measure, in the same setting: for `CC(=O)Nc1ccc(C)cc1C` the value was “inactive”; for `COC(=O)Cc1cccc2ccccc12`, “inactive”.
Turning to `CC(=O)Nc1ccccc1O`, the call was inactive.
On the same count and under the same terms, for `O=C(O)c1cn(C2CC2)c2cc(N3CCNCC3)c(F)cc2c1=O` the value was “inactive”; for `CCCCCCCCCCCCN(CCCCCCCCCCCC)CCCCCCCCCCCC`, “inactive”; for `CSc1nnc(C(C)(C)C)c(=O)[nH]1`, “inactive”.
For `CC(=O)O[C@]1(C(C)=O)CC[C@H]2[C@@H]3C[C@H](C)C4=CC(=O)CC[C@]4(C)[C@H]3CC[C@@]21C`, the AC50 was 42.4 µM (active).
For `CC[Si](OC(C)=O)(OC(C)=O)OC(C)=O`, the molecule was classed as inactive.
The same measure, in the same setting: for `Nc1cccc(S(=O)(=O)c2cccc(N)c2)c1` the value was “inactive”.
For `CCCCCCCCC`, the molecule was called inactive.
For `CC(C)(COC(=O)c1ccccc1)COC(=O)c1ccccc1`, the call was inactive.
For `C=CCOC(=O)CCC1CCCCC1`, the call was inactive.
Turning to `COc1cccc(OC)c1`, the molecule was called inactive.
`O=C(O)c1snc(Cl)c1Cl`: the outcome was inactive.
Still for that read-out and setting: for `O=C(O)COCCN1CCN(C(c2ccccc2)c2ccc(Cl)cc2)CC1` (stereo not given) the value was “inactive”; for `CN1[C@@H]2CC(OC(=O)[C@H](CO)c3ccccc3)C[C@H]1[C@@H]1O[C@@H]12` (stereo not given in full), “inactive”.
As for `C[Si](O[Si](C)(C)C)O[Si](C)(C)C`, the outcome was inactive.
Take `CCc1c(C)cc(N)c(CC)c1N`: the call was inactive.
Consider `CC(=O)[O][Al][O]C(C)=O`, for which the call was inactive.
Turning to `CCCCCCCCCCCCCOS(=O)(=O)O`, the molecule was classed as inactive.
For `Cc1ccc2ccccc2n1`, the call was inactive.
`CC(C)(C)NC(N)=O`: the outcome was inactive.
As to `CCCc1c(OCCCOc2ccc(OCC(=O)O)cc2)ccc(C(C)=O)c1O`, the AC50 was 26.7 µM (active).
Consider `CNCCO`, for which the call was inactive.
With `CCC(C)(O)CCC=C(C)C` (stereo not given), the call was inactive.
Consider `Clc1ccc(Cl)c(Cl)c1Cl`, for which the molecule was classed as inactive.
With `O=C(O)c1cccc([N+](=O)[O-])c1`, the call was inactive.
`C=CC(=O)OCCn1c(=O)n(CCOC(=O)C=C)c(=O)n(CCOC(=O)C=C)c1=O`: the outcome was inactive.
`Clc1nc(C(Cl)(Cl)Cl)c(Cl)c(Cl)c1Cl`: the molecule was called inactive.
As for `O=Nc1ccc(Nc2ccccc2)cc1`, the result was inactive.
Consider `N#Cc1ccccc1`, for which the molecule was classed as inactive.
For `O=c1[nH]c(=O)n([C@H]2CCCO2)cc1F`, the molecule was classed as inactive.

Tested on in a further test: not listed separately
Description: ATG_TCF_b_cat_CIS: Attagene CIS-FACTORIAL HepG2 Assay for human T-Cell-Factor with beta-catenin (TCF/b-cat) (AID 2282965). Conditions: HepG2 TCF/beta-catenin cis-reporter transcription, actives raise or lower the signal. The procedure, abridged:
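Cells of the HepG2 line carry transiently transfected reporter units whose promoters respond to endogenous factors. Twenty-four hours post-dosing, reporter mRNA induction is measured by fluorescent RT-PCR and capillary electrophoresis, with DMSO as baseline.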
Consider `CCCCC(CC)COC(=O)/C=C\C(=O)OCC(CC)CCCC` (stereo not given), for which the molecule was classed as inactive.
Regarding `O=C(O)C[C@H](O)C[C@H](O)/C=C/c1c(C2CC2)nc2ccccc2c1-c1ccc(F)cc1`, the molecule was classed as inactive.
Still for that read-out and setting: for `O=P(c1ccccc1)(c1ccccc1)c1ccccc1` the value was “inactive”; for `CC(=O)Nc1ccc(C)cc1C`, “inactive”; for `COC(=O)Cc1cccc2ccccc12`, “inactive”.
On to `CC(=O)Nc1ccccc1O`, for which the molecule was classed as inactive.
The same measure, in the same setting: for `O=C(O)c1cn(C2CC2)c2cc(N3CCNCC3)c(F)cc2c1=O` the value was “inactive”; for `CCCCCCCCCCCCN(CCCCCCCCCCCC)CCCCCCCCCCCC`, “inactive”; for `CSc1nnc(C(C)(C)C)c(=O)[nH]1`, “inactive”.
Turning to `CC(=O)O[C@]1(C(C)=O)CC[C@H]2[C@@H]3C[C@H](C)C4=CC(=O)CC[C@]4(C)[C@H]3CC[C@@]21C`, the result was inactive.
As for `CC[Si](OC(C)=O)(OC(C)=O)OC(C)=O`, the molecule was called inactive.
`Nc1cccc(S(=O)(=O)c2cccc(N)c2)c1`: the call was inactive.
`CCCCCCCCC`: the call was inactive.
Consider `CC(C)(COC(=O)c1ccccc1)COC(=O)c1ccccc1`, for which the molecule was called inactive.
Regarding `C=CCOC(=O)CCC1CCCCC1`, the molecule was called inactive.
Turning to `COc1cccc(OC)c1`, the outcome was inactive.
Turning to `O=C(O)c1snc(Cl)c1Cl`, the AC50 is 167 µM (active).
Turning to `O=C(O)COCCN1CCN(C(c2ccccc2)c2ccc(Cl)cc2)CC1` (stereo not given), the result was inactive.
On to `CN1[C@@H]2CC(OC(=O)[C@H](CO)c3ccccc3)C[C@H]1[C@@H]1O[C@@H]12` (stereo not given in full), for which the molecule was called inactive.
For the molecule `C[Si](O[Si](C)(C)C)O[Si](C)(C)C`, the result was inactive.
With `CCc1c(C)cc(N)c(CC)c1N`, the result was inactive.
For the molecule `CC(=O)[O][Al][O]C(C)=O`, the molecule was classed as inactive.
As to `CCCCCCCCCCCCCOS(=O)(=O)O`, the outcome was inactive.
`CCCCC[Si](OCC)(OCC)OCC`: the outcome was inactive.
Take `Cc1ccc2ccccc2n1`: the call was inactive.
As for `CC(C)(C)NC(N)=O`, the molecule was classed as inactive.
With `CCCc1c(OCCCOc2ccc(OCC(=O)O)cc2)ccc(C(C)=O)c1O`, the AC50 is 25.6 µM (active).
Consider `CCCOCC(C)O` (stereo not given), for which the molecule was called inactive.
In the case of `CNCCO`, the molecule was called inactive.
Regarding `CCC(C)(O)CCC=C(C)C` (stereo not given), the result was inactive.
On the same count and under the same terms, for `COc1cc(C(C)(C)C)c(O)c(C(C)(C)C)c1` the value was “inactive”; for `Clc1ccc(Cl)c(Cl)c1Cl`, “inactive”; for `O=C(O)c1cccc([N+](=O)[O-])c1`, “inactive”.
For `C=CC(=O)OCCn1c(=O)n(CCOC(=O)C=C)c(=O)n(CCOC(=O)C=C)c1=O`, the AC50 is 9.02 µM (active).
Take `Clc1nc(C(Cl)(Cl)Cl)c(Cl)c(Cl)c1Cl`: the AC50 was 62.7 µM (active).
Still for that read-out and setting: for `O=Nc1ccc(Nc2ccccc2)cc1` the value was 20.9 µM (active).
As to `N#Cc1ccccc1`, the outcome was inactive.
Same read-out and setting: for `O=c1[nH]c(=O)n([C@H]2CCCO2)cc1F` the value was “inactive”.
